# In PubChem BioAssay:
# The source made the active and inactive calls. Unless noted, no rule for the calls is given here.
# Columns and labels:
# [1] = tested on: Wnt5a (protein binding on small-molecule microarray); experiment: small molecules binding Wnt5a protein – biophysical, small-molecule microarray, 635/667 nm fluorescence, primary screen (AID 1142); conditions: 635 nm fluorescence, higher = more signal;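 also: fluorescence read at 667 nm with signal to noise per printed feature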
# [2] = ATP-based viability of Huh7 replicon cells – cell-based, CellTiter-Glo luminescence, basal, 48 h, cytotoxicity control for HCV replication inhibitor project, primary screen (AID 1143); conditions: higher = more signal, called active from +8 up or from −8 down;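 also: Huh7 hepatoma cells carrying a hepatitis C replication reporter with no stimulus; test concentration not given here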
# [3] = Pseudomonas biofilm growth suppression – PAO1 strain, BacTiter-Glo luminescence, LB-PBS, primary screen (AID 1144); conditions: P. aeruginosa PAO1 biofilm, 12 h, higher = more signal
# [4] = basal CRE-LacZ reporter activity in PC12 – cell-based, unstimulated, primary screen (AID 1145); conditions: no forskolin, luminescence, 4.5 h, higher = more signal, called active from +8 up or from −8 down
# [5] = forskolin-driven CRE-LacZ activity in PC12 – cell-based, CRE-LacZ reporter, forskolin-stimulated, primary screen (AID 1146); conditions: luminescence, 4.5 h, higher = more signal, called active from +8 up or from −8 down;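 also: PC12 cells with 6xCRE LacZ reporter stimulated by forskolin 10 µM; beta-galactosidase reporter signal reflecting CREB driven transcription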
# [6] = target: Streptavidin (Streptomyces avidinii) (UniProt P22629); experiment: compounds binding control protein streptavidin – biophysical, small-molecule microarray, 635/667 nm fluorescence, artefact control for SMM compound annotation, primary screen (AID 1147); conditions: higher = more signal;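 also: signal reflects streptavidin binding to arrayed compounds as a control protein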
# Sequence of Streptavidin (Streptomyces avidinii) (P22629 whole entry, looked up): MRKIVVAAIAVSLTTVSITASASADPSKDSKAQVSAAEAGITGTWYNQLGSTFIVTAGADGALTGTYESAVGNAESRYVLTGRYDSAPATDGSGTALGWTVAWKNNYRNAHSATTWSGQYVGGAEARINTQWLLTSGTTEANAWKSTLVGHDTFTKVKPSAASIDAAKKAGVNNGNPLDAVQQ
# [7] = probe aInhba binding on compound microarray – biochemical, small-molecule microarray, 635/667 nm fluorescence, primary screen (AID 1148); conditions: higher = more signal;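 also: score merges 667nm spot fluorescence with signal-to-noise for antibody binding to printed compounds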
# Torsin-1A (Homo sapiens) [8] = target: Torsin-1A (Homo sapiens) (UniProt O14656); experiment: TOR1A wild-type binding on microarray – cell lysate, small-molecule microarray, lysate, 635/667 nm, primary screen (AID 1149); conditions: COS7 hTOR1A-WT lysate, 635 nm fluorescence, higher = more signal
# Sequence of Torsin-1A (Homo sapiens) (O14656 whole entry, looked up): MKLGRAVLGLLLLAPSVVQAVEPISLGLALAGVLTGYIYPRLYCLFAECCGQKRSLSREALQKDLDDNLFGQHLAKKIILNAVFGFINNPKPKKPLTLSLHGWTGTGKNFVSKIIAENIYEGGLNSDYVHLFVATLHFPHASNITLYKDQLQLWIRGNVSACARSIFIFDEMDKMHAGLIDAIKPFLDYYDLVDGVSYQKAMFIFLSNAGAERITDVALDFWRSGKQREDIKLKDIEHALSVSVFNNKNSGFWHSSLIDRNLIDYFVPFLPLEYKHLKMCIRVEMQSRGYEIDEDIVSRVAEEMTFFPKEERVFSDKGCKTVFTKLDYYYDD
# Torsin-1A (Homo sapiens) [9] = target: Torsin-1A (Homo sapiens) (UniProt O14656); experiment: torsin A mutant lysate binding on microarrays – cell lysate, small-molecule microarray, COS7 lysate, 635/667 nm fluorescence, primary screen (AID 1150); conditions: COS7 hTOR1A mutant lysate, 635 nm fluorescence, higher = more signal;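 also: score pools 667 nm emission and signal to noise measuring lysate protein binding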
# [10] = tested on: Sonic hedgehog protein (Shh); experiment: Sonic hedgehog microarray binding compounds – biochemical, small-molecule microarray, 635/667 nm fluorescence, primary screen (AID 1151); conditions: 635 nm fluorescence, higher = more signal;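 also: Shh protein binding to compounds spotted on small-molecule microarray slides; score combines spot fluorescence intensity with signal-to-noise across triplicate slides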
# [11] = optical density shifts of acrAB sulA E. coli – strain DRC41, OD650, 48 h, E. coli filamentation inducer project, primary screen (AID 1152); conditions: higher = more signal, called active from +8 up or from −8 down;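 also: E. coli MC1000 strain DRC41 lacking acrAB efflux pump and sulA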
# [12] = probe aLefty1 binding on compound microarray – biochemical, small-molecule microarray, 635/667 nm fluorescence, primary screen (AID 1153); conditions: higher = more signal;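 also: score merges spot fluorescence with signal-to-noise ratio from the scanned slide images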
# [13] = plasmodial surface anion channel blockers, osmotic lysis – cell-based, P. falciparum Indochina, OD700, 1 h, primary screen (AID 1154); conditions: P. falciparum Indochina infected RBC osmotic lysis, higher = more signal, called active from +8 up or from −8 down
# [14] = plasmodial surface anion channel blockers, osmotic lysis – cell-based, P. falciparum Indochina, OD700, 2 h, primary screen (AID 1155);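 also: lysis reports solute entry through the parasite surface anion channel PSAC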; conditions: P. falciparum Indochina infected erythrocytes, higher = more signal, called active from +8 up or from −8 down
# [15] = changes in parasitized red cell lysis, either direction – P. falciparum Indochina, OD700, 3 h, PSAC antagonist project, primary screen (AID 1156); conditions: P. falciparum-infected erythrocytes, osmotic lysis, higher = more signal, called active from +8 up or from −8 down
# [16] = plasmodial surface anion channel blockers, osmotic lysis – cell-based, P. falciparum Indochina, OD700, 18 h, primary screen (AID 1157); conditions: P. falciparum Indochina infected erythrocytes, osmotic lysis OD700, 18 h; higher = more signal, called active from +8 up or from −8 down
# [17] = S6 kinase pathway phospho-S6 level changes – cell-based, A549, cytoblot, luminescence, serum-stimulated, primary screen (AID 1158); conditions: 5 h, higher = more signal;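 also: serum-stimulated A549 lung adenocarcinoma cells; signal is phosphorylated S6 detected by cytoblot immunostaining with HRP secondary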
# [18] = target: NADPH oxidase 2 (Homo sapiens) (UniProt P04839); experiment: compounds shifting NOX2 Amplex Red fluorescence – cell-based, HEK293-NOX2, PMA-stimulated, NOX inhibitor project, primary screen (AID 1159); conditions: 45 min, higher = more signal, called active from +8 up or from −8 down; also: test concentration not given here
# Sequence of NADPH oxidase 2 (Homo sapiens) (P04839 whole entry, looked up): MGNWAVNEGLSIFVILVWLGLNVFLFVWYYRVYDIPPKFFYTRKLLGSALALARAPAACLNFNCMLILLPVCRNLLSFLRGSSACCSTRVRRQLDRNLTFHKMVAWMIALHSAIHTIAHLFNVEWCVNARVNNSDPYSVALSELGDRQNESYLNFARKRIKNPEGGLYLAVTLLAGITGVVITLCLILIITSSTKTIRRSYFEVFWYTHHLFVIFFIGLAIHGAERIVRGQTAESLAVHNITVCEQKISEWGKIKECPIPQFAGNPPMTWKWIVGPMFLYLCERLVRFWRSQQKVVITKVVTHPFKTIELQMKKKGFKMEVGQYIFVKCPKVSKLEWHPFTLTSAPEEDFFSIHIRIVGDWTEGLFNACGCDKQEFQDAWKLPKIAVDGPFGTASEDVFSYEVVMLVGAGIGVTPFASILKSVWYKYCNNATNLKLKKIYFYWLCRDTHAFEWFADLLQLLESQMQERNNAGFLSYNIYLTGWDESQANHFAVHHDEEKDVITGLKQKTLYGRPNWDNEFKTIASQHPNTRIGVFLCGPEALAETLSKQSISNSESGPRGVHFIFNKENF
# [19] = target: NADPH oxidase 4 (Homo sapiens) (UniProt Q9NPH5); experiment: compounds shifting NOX4 Amplex Red fluorescence – cell-based, HEK293-NOX4, tetracycline-induced, NOX inhibitor project, primary screen (AID 1160); conditions: HEK293-NOX4, Amplex Red H2O2 fluorescence, 45 min; higher = more signal, called active from +8 up or from −8 down
# Sequence of NADPH oxidase 4 (Homo sapiens) (Q9NPH5 whole entry, looked up): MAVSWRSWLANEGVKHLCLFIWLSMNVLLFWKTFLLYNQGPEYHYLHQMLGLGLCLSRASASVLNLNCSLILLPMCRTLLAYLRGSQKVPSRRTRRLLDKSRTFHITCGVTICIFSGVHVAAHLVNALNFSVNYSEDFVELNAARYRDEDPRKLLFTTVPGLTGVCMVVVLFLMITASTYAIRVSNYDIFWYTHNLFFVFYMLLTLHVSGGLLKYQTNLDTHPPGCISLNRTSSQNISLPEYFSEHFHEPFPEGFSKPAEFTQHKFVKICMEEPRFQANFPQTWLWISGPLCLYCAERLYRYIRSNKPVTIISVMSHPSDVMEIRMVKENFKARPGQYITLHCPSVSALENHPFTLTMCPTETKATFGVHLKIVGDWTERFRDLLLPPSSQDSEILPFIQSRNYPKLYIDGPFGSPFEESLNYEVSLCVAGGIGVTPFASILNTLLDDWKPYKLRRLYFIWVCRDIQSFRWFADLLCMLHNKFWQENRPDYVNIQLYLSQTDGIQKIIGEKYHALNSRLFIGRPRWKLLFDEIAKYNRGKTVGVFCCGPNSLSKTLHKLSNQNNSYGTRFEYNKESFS
# [20] = target: NADPH oxidase 5 (Homo sapiens) (UniProt Q96PH1); experiment: compounds shifting NOX5 Amplex Red fluorescence – cell-based, HEK293-NOX5, NOX inhibitor project, primary screen (AID 1161); conditions: HEK293-NOX5, ionomycin, 45 min, higher = more signal
# Sequence of NADPH oxidase 5 (Homo sapiens) (Q96PH1 whole entry, looked up): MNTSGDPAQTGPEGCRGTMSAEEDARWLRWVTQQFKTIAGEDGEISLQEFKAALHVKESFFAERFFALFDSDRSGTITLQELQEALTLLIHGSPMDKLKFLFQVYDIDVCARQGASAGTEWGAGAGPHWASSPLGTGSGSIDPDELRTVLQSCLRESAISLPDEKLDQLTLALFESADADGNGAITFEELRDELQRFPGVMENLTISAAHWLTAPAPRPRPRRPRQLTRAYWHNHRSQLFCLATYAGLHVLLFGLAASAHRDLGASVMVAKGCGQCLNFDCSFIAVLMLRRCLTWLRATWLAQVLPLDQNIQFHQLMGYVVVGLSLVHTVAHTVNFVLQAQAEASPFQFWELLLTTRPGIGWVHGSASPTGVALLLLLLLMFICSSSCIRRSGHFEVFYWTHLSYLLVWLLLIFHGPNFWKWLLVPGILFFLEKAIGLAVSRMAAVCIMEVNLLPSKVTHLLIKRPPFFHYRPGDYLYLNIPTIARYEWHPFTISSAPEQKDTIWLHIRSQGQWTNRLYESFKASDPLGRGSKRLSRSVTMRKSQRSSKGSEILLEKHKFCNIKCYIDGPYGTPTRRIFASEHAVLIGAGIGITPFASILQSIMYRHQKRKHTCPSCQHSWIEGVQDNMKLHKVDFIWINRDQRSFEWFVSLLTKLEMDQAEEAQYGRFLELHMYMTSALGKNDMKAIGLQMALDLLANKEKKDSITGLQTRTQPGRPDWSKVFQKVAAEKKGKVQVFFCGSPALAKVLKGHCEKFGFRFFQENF
Compound,composite z-score [1],z-score [2],z-score [3],z-score [4],z-score [5],composite z-score [6],composite z-score [7],composite z-score (Torsin-1A (Homo sapiens) [8]),composite z-score (Torsin-1A (Homo sapiens) [9]),composite z-score [10],z-score [11],composite z-score [12],z-score [13],z-score [14],z-score [15],z-score [16],z-score [17],z-score [18],z-score [19],z-score [20]
COC(=O)[C@@]1(Cc2ccc(OC)cc2)[C@@H]2C(=CC(=O)[C@H]2CC(=O)C(=O)N(C)C)CN1C(=O)c1ccccc1,0.956,-3.7 (inactive),-0.946 (inactive),0.0109 (inactive),0.0777 (inactive),1.23,1.04,0.0826,0.387,-0.671,-2.06 (inactive),0.485,2.07 (inactive),0.584 (inactive),0.481 (inactive),1.38 (inactive),0.808,-0.192 (inactive),1.39 (inactive),1.32
CN(C)CCCNC(=O)[C@@]1(C)c2ccccc2C(=O)N(Cc2ccccc2)[C@H]1c1ccc(CO)cc1,0.0404,-1.97 (inactive),0.329 (inactive),0.389 (inactive),0.261 (inactive),-0.324,-0.176,-0.334,-0.365,0.498,-0.074 (inactive),-0.146,2.17 (inactive),0.426 (inactive),1.32 (inactive),0.377 (inactive),-0.142,0.42 (inactive),-1.25 (inactive),0.6
O=C1C=C(c2ccccc2)C(=O)c2ccc([C@H]3Oc4ccccc4S(=O)(=O)N4CCC[C@@H]34)cc21,0.34,-6.42 (inactive),0.016 (inactive),9.47 (active),33 (active),-0.309,-0.258,0.0359,1.97,0.222,0.864 (inactive),-0.08,2.45 (inactive),0.0567 (inactive),-0.37 (inactive),-0.236 (inactive),0.208,0.398 (inactive),-5.41 (inactive),-6.41
COc1ccc([Si](C)(C)[C@@H]2[C@@H](CC(=O)N3Cc4ccccc4C[C@H]3CO)O[C@]3(C(=O)N(C)c4ccccc43)[C@H]2C)cc1,0.269,-7.08 (inactive),-1.58 (inactive),10.2 (active),-1.92 (inactive),1.64,0.189,0.783,0.741,2.03,-0.883 (inactive),0.503,11.8 (active),2.87 (inactive),0.368 (inactive),1.21 (inactive),0.884,-0.11 (inactive),0.00429 (inactive),-1.7
O=C1O[C@H](c2ccccc2)[C@H](c2ccccc2)N2[C@H]1[C@@H](C(=O)Nc1nc3ccccc3s1)[C@]1(C(=O)Nc3ccc(C#CCCO)cc31)[C@H]2c1ccc(O)cc1,-0.11,0.358 (inactive),-0.911 (inactive),-0.141 (inactive),-0.782 (inactive),1.09,-0.176,0.232,0.7,1.36,-0.742 (inactive),0.026,0.402 (inactive),1.05 (inactive),-5.42 (inactive),1.23 (inactive),-0.263,1.08 (inactive),0.38 (inactive),-0.901
CC(C)OC(=O)C=C1C[C@@H](c2ccc(C(F)(F)F)cc2)O[C@@H](c2ccc(C(F)(F)F)cc2)O1,-0.1,-3.23 (inactive),-1.17 (inactive),-0.723 (inactive),-0.163 (inactive),-0.208,-0.157,0.827,0.483,-0.831,0.609 (inactive),-0.0954,2.79 (inactive),-0.301 (inactive),-0.101 (inactive),-1.05 (inactive),0.569,0.283 (inactive),-0.175 (inactive),-0.0582
O=C1NC(=O)C2C1C=CC(C(O)c1c(F)cccc1Cl)N2Nc1ccc(Cl)cc1Cl (stereo not given),0.275,-1.37 (inactive),-0.159 (inactive),0.632 (inactive),-0.524 (inactive),1.23,0.414,0.465,1.27,-0.854,-3.86 (inactive),0.501,3.9 (inactive),0.914 (inactive),-0.87 (inactive),1.17 (inactive),-1.27,0.295 (inactive),-5.4 (inactive),-2.57
COc1ccc([Si](C)(C)[C@@H]2[C@@H](CC(=O)N3Cc4ccccc4C[C@H]3CO)O[C@]3(C(=O)N(Cc4cccc(N5C(=O)c6cccc7cccc5c67)c4)c4ccccc43)[C@H]2C)cc1,0.51,-4.1 (inactive),-0.194 (inactive),0.861 (inactive),0.838 (inactive),0.211,0.0091,0.786,0.535,1.19,-0.721 (inactive),-0.0601,2.4 (inactive),0.963 (inactive),-0.369 (inactive),0.376 (inactive),0.015,-0.579 (inactive),0.668 (inactive),2.34
CC(C)N1CC=CC23O[C@@H]4C=CCOC(=O)[C@@H]4[C@H]2C(=O)N(CCCO)[C@@H]3C1=O (stereo not given in full),-0.26,-5.24 (inactive),-2.47 (inactive),-1.31 (inactive),-0.931 (inactive),-0.941,-0.182,1.12,0.874,-0.182,2.97 (inactive),-0.14,1.08 (inactive),0.0983 (inactive),0.976 (inactive),-0.137 (inactive),1.89,0.0484 (inactive),-1.52 (inactive),-1.36
C=CCC(OC(C)=O)[C@@H]1[C@@H](N(Cc2cc3ccccc3o2)C(=O)c2ccc(-c3ccccc3)cc2)c2cc(OCCCO)ccc2N1C(=O)c1ccc2ccccc2c1 (stereo not given in full),-0.0582,-0.282 (inactive),0.2 (inactive),1.22 (inactive),0.655 (inactive),0.0798,-0.143,0.0664,-0.0892,1.12,-0.966 (inactive),0.187,0.923 (inactive),0.354 (inactive),0.216 (inactive),0.161 (inactive),-0.109,-1.08 (inactive),-0.72 (inactive),0.869
C=C(/C(=C/C[C@H](OC(C)=O)c1cccc(OCCO)c1)c1cnc2ccccc2c1)C(C)C,0.217,-0.262 (inactive),0.424 (inactive),5.97 (inactive),-0.323 (inactive),0.653,0.124,0.04,0.491,2,-0.0902 (inactive),-0.0141,18.7 (active),3.44 (inactive),1.67 (inactive),1.12 (inactive),-0.343,0.175 (inactive),-0.456 (inactive),-0.923
CN(C)C(=O)[C@@]1(Cc2ccccc2CN=[N+]=[N-])N=C(c2ccc(OCCCO)cc2)O[C@H]1c1ccccc1CN=[N+]=[N-],0.507,-3.14 (inactive),0.427 (inactive),2.69 (inactive),0.517 (inactive),1.1,0.575,0.0276,0.767,-0.304,-0.395 (inactive),0.315,10.9 (active),1.46 (inactive),0.589 (inactive),0.515 (inactive),0.0709,-0.379 (inactive),1.43 (inactive),2.09
CC(=O)NCCCC[C@@H]1NC(=O)[C@H]2C[C@@H](C(=O)NCCCC[N+](C)(C)C)[C@@H](c3cccc(OCCO)c3)N2C1=O,0.975,-1.62 (inactive),0.481 (inactive),-0.667 (inactive),0.451 (inactive),-0.296,0.0031,1.07,2.34,2.18,0.485 (inactive),0.165,2.46 (inactive),0.331 (inactive),-1.58 (inactive),0.374 (inactive),-0.611,-1.23 (inactive),-0.477 (inactive),-1.08
CC(C)C[C@@H]1NC(=O)[C@@H]2C[C@H](C(=O)NCCCCN(C)C)[C@H](c3cccc(OCCO)c3)N2C1=O,-0.179,-0.193 (inactive),-1.25 (inactive),-0.817 (inactive),0.645 (inactive),-0.911,0.0108,0.352,0.718,1.24,0.471 (inactive),0.0945,4.21 (inactive),0.239 (inactive),0.931 (inactive),0.128 (inactive),0.422,1.46 (inactive),1.13 (inactive),0.903
CCC(CC)C(O)C1C=CC2C(=O)N(c3ccccc3)C(=O)C2N1Nc1ccc(C(C)C)cc1 (stereo not given),0.578,-0.382 (inactive),-0.0181 (inactive),-0.136 (inactive),-0.156 (inactive),0.792,-0.0021,0.393,0.41,-0.0854,-0.636 (inactive),0.501,1.46 (inactive),1.19 (inactive),0.741 (inactive),0.801 (inactive),-0.463,-0.743 (inactive),-4.43 (inactive),-3.75
C=C(COC)C(=O)CC[C@@H](OC(=O)c1cccnc1)c1ccc(OCCO)cc1,1.71,-7.08 (inactive),0.403 (inactive),5.67 (inactive),0.0067 (inactive),-0.23,0.0471,0.889,0.321,1.54,-0.717 (inactive),0.235,7.63 (inactive),2.3 (inactive),-1.61 (inactive),1.21 (inactive),-0.482,0.838 (inactive),0.211 (inactive),-2.85
